{"source": "PubChem BioAssay AID902", "about": "(National Center for Advancing Translational Sciences (NCATS), 2007)", "note": "Several values for one entry are separate records, joined by “and”; a condition that tells them apart may be missing. Equal values may be shown once. Screen size: about 130,000 compounds; about 1,900 (1.5%) were called active. Not shown: some 5% with an inconclusive outcome. What follows is part of a selection rich in actives, with near analogues and random picks from the rest. Where a call stands in place of a potency, no number is given. A number with no mark means an inactive call. Calls come from the whole dose curve; as a rule, active = well fitted cell-killing curve with a large enough effect; inconclusive = small, poorly fitted or top-dose-only effect; inactive = no such curve, though single readings can be large or run the other way. Potency is the fitted concentration of half-maximal effect.", "data": [{"experiment": "qHTS Screen for Compounds that Selectively Target Cancer Cells with p53 Mutations: Cytotoxicity of p53ts Cells at the Nonpermissive Temperature; note: nearly all actives have a fitted effect of over 55% in size", "settings": "H1299-p53A138V viability at 39C, ATP luminescence, 24 h; series mostly up to 46.1 µM", "values": [{"smiles": "Cc1ccc(NC(=O)c2ccc3[nH]c(C)cc(=O)c3c2)c(C)c1", "Potency": "inactive"}, {"smiles": "Cc1cccc(C2CC(=O)Oc3c2c(=O)n(C)c2ccccc32)c1", "note": "(stereo unspecified)", "Potency": "inactive"}, {"smiles": "O=C(O)Cc1ccc(NC(=O)c2cccs2)cc1", "Potency": "inactive"}, {"smiles": "CC1(C)CC(=O)c2cc(OCC(=O)NCC3CCCO3)ccc2O1", "note": "(stereo unspecified)", "Potency": "inactive"}, {"smiles": "COC(=O)c1ccc(-c2nc3cc(NC(C)=O)ccc3o2)cc1", "Potency": "inactive"}, {"smiles": "N#Cc1cccc(-c2ccc3ncnc(NCc4cccs4)c3c2)c1", "Potency": "12.6 µM (active)"}, {"smiles": "CCCN(C(=O)Cn1cc(S(=O)(=O)N2CCN(c3ccccc3F)CC2)c2ccccc2c1=O)c1cccc(C)c1", "Potency": "inactive"}, {"smiles": "O=C(Nc1c2c(nc3ccccc13)CCCC2)c1ccccc1Br", "Potency": "inactive"}, {"smiles": "CCOc1ccc(-c2nnc(-c3ccco3)o2)cc1", "Potency": "12.6 µM (active)"}, {"smiles": "COc1ccc(/C=C/NC(=O)Cc2ccc(OC)c(OC)c2)cc1", "activity change, negative = cell killing": "-6.46% [at 9.22 µM] and 8.2% [at 9.22 µM]"}, {"smiles": "Cc1ccc(N2CCN(C(=O)CCc3c(C)nc4c(c3C)c(=O)n(C)c(=O)n4C)CC2)c(C)c1", "Potency": "inactive"}, {"smiles": "COc1cccc(C(=O)Nc2ccc3nc4n(c(=O)c3c2)CCCCC4)c1", "Potency": "inactive"}, {"smiles": "O=C(Nc1cccc(NC(=O)c2ccco2)c1)c1cnccn1", "Potency": "inactive"}, {"smiles": "O=C(CN1CCCCC1)N1c2ccccc2Sc2ccc(C(F)(F)F)cc21", "Potency": "inactive"}, {"smiles": "CC(C)CC(=O)NCC(c1ccc2c(c1)OCO2)N1CCN(c2ccc(F)cc2)CC1", "note": "(stereo unspecified)", "Potency": "inactive"}, {"smiles": "CCCCNc1ccc(-c2nc(-c3ccncc3)no2)cc1[N+](=O)[O-]", "Potency": "inactive"}, {"smiles": "COc1ccc2cc(CNc3ccc(OC)c(OC)c3)c(=O)n(CC(=O)Nc3ccccc3F)c2c1", "Potency": "inactive"}, {"smiles": "O=C(Cn1nnc(-c2ccccc2)n1)NCc1ccccc1", "Potency": "inactive"}, {"smiles": "c1ccc(-c2noc(-c3cccs3)n2)nc1", "Potency": "15.8 µM (active)"}, {"smiles": "Cc1ccccc1NC(=O)CNc1ccccc1N1CCCCC1", "Potency": "inactive"}, {"smiles": "Cc1ccn2c(Nc3ccc4c(c3)OCCO4)c(-c3ccc(C)s3)nc2c1", "Potency": "12.6 µM (active)"}, {"smiles": "Cc1ccc(C)c2sc(NC(=O)c3ccc(S(=O)(=O)N4CCCC4)cc3)nc12", "Potency": "inactive"}, {"smiles": "CC(=O)N1CCc2cc(Br)cc(S(=O)(=O)CCC(=O)NCCc3ccc(Cl)cc3)c21", "Potency": "inactive"}, {"smiles": "CCN(CCCCOC(=O)c1ccc(OC)c(OC)c1)C(C)Cc1ccc(OC)cc1", "note": "(stereo unspecified)", "Potency": "inactive"}, {"smiles": "CCN(C(=O)c1sc2cc(OC)ccc2c1Cl)c1ccccc1", "Potency": "inactive"}, {"smiles": "CCOC(=O)c1c(S(=O)(=O)N2CCCC(C(=O)NCc3cccc(C)c3)C2)c(C)n(C)c1C", "note": "(stereo unspecified)", "Potency": "inactive"}]}]}
